# GoLoco inh red: inhibitors of human Gai1-RGS12 GoLoco interaction (red fluorophore). Potency, µM (top dose mostly 61.6 µM), inactives show at the highest dose activity, negative = inhibition, most hits filed as inhibitors. P63096. actives 0.44% (n = 230,000). Gai1:RGS12 GoLoco peptide FP, rhodamine, 10 min; active means well fitted inhibition curve with a large enough effect, not every such curve was filed as active; inactive means no such curve, though single readings can be large or run the other way; further: potency means the concentration at half of the fitted maximal effect; on the % scale 0 is the no-effect control and ±100 the full control effect; nearly all actives have a fitted effect of over 30% in size
# ALDH1A1 block: blocks purified human ALDH1A1 activity; Purified ALDH1A1, NADH fluorescence, propionaldehyde substrate; Potency, µM (highest dose often 75.3 µM), inactives show top-dose activity, negative = inhibition, actives largely listed as inhibitors; actives 7.3% (n = 220,000); AID 1030;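 further: potency means the concentration at half of the fitted maximal effect; plate controls were no enzyme wells and a reference inhibitor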
# Target sequence (P00352 whole entry, looked up): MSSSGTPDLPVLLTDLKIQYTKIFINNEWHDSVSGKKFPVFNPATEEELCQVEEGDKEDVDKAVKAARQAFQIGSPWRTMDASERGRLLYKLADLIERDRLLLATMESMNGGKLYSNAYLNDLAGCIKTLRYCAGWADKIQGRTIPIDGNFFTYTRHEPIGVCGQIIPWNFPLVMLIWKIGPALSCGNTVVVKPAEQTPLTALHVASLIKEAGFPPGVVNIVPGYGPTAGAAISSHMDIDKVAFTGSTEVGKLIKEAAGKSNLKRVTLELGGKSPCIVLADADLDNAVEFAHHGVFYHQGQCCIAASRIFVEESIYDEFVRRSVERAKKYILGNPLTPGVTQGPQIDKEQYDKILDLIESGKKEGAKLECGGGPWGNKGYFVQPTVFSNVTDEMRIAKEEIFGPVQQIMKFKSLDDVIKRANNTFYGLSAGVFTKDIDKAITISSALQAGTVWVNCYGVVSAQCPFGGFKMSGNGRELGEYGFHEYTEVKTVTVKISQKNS
# HPGD block: HPGD (human) dehydrogenase inhibition; purified HPGD, NADH fluorescence kinetic, PGE2 substrate; P15428; actives 4.3% (n = 150,000); Potency, µM, without a hit: top-dose activity change, negative = inhibition, actives largely listed as inhibitors; AID 894; further: potency means the concentration at half of the fitted maximal effect; on the % scale 0 is the no-effect control and ±100 the full control effect
# Target sequence (P15428 whole entry, looked up): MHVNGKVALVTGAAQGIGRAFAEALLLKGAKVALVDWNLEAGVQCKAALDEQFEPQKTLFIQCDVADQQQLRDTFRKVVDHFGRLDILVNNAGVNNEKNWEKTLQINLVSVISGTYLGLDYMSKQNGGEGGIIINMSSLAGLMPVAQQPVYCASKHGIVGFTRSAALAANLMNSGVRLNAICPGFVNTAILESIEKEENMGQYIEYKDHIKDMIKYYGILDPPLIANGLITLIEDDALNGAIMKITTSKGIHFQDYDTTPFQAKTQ
#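 20 nM HPGD preincubated 15 min at room temperature with compound in 50 mM Tris-HCl pH 8, 0.01% Tween 20. Started with 1 mM NAD+ and 30 uM prostaglandin E2; NADH fluorescence (360/450 nm) read 5 times over 30-s intervals, last minus first.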
# PNC inhibitor: blocks assembly of the perinucleolar compartment; PC3M PTB-GFP, PNC prevalence imaging, 16 h; active compounds read low; activity change (PNC), negative = inhibition, % at 10 µM; actives 3.1% (n = 140,000); AID 2417;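 active means readout at or below -70, meaning at least 70% loss of cells showing the perinucleolar compartment, a nuclear body marking cancer cells; inconclusive means readout between -30 and a set limit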;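 further: plate controls were DMSO wells for no effect and camptothecin positive control wells for full effect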
#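 Compounds are pinned in duplicate onto adhered PC3M cells stably expressing GFP-tagged PTB and incubated 16 h at 37 C. Cells are then fixed, nuclei stained with Hoechst, and PNC-positive cells counted.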
# HTT cytoprotect: cytoprotection in Huntington HTT-Q103 PC12 cell model | PC12 HTT-Q103 induced, cytoprotection, ATP luminescence, 40 h | Potency, µM (top dose mostly 56.4 µM), for the others: cytoprotection (ATP increase), most hits filed as activators | actives 0.14% (n = 230,000) | AID 1471; active means well fitted curve in the direction sought with a large enough effect; inconclusive means small, poorly fitted or top-dose-only effect, or another doubt; inactive means no such curve, though single readings can be large; an effect the other way counts as inactive or inconclusive; further: potency means the concentration at half of the fitted maximal effect; % of control where 0% means no effect; nearly all actives have a fitted effect of over 45% in size
#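 PC12 cells with ecdysone-inducible HTT exon 1 Q103-GFP, induced with 100 nM tebufenozide and co-treated with library compounds in a dose series (1536-well, 1500 cells/well). Cytoprotection read as ATP content by ATPlite luminescence.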
# HttQ103 aggreg: reduces HttQ103-GFP aggregates in PC12 cells. Potency, µM (top dose mostly 46.1 µM), for the others: at the top dose activity change, negative = inhibition, hits mostly inhibitors. PC12 HttQ103-GFP aggregates, Acumen cytometry, 40 h. AID 1688. actives 1.1% (n = 220,000); active means well fitted curve in the direction sought with a large enough effect; inconclusive means small, poorly fitted or top-dose-only effect, or another doubt; inactive means no such curve, though single readings can be large; an effect the other way counts as inactive or inconclusive; further: potency means the concentration at half of the fitted maximal effect; on the % scale 0 is the no-effect control and ±100 the full control effect; nearly all actives have a fitted effect of over 60% in size
#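 Compounds (qHTS titration) were added to PC12 cells expressing an ecdysone-driven HTT exon 1 Q103–GFP fusion after induction with 100 nM tebufenozide. Aggregate formation was measured as GFP objects in cell lysates.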
# * hit, by the source's call; ? = inconclusive; nt = not tested or not shown; [ ] = dose if it differs, or a comment. In the library only some 11% were active in any assay of this set; here they are far more common. Unless noted, the call rests on the fitted dose curve; in most records, active means well fitted inhibition curve with a large enough effect (not every such curve was filed as active); inconclusive means small, poorly fitted or top-dose-only effect, or another doubt; inactive means no such curve, though single readings can be large or run the other way.
SMILES,GoLoco inh red,ALDH1A1 block,HPGD block,PNC inhibitor,HTT cytoprotect,HttQ103 aggreg
COc1ccc(NC(=O)N2CCCC3(CCN(C(=O)c4ccc(OC)cc4)CC3)C2)cc1,1%,?,-3%,nt,-16%,nt
[O-][N+]1(CC[N+]2([O-])CCCCC2)CCCCC1,3%[14.2 µM],0%[13.5 µM],-8%,nt,-2%[10 µM],nt
C/C(=N\N=C(N)N)c1ccc(Cl)c(Cl)c1,17%,0%,nt,nt,-33%,14%
CCn1c2ccccc2c2cc(NC(=O)C(=O)N3CCOCC3)ccc21,15%,?,nt,nt,1%[10 µM],-2%[9.22 µM]
Cc1nnc(SCc2ccccc2)[nH]c1=O,6%,7.1µM*,nt,nt,15%[10 µM],11%[9.22 µM]
COC(=O)NC(/C(C(=O)OC)=C(\C)NCc1ccccc1)c1cccs1 (stereo not drawn),nt,0%[13.5 µM],nt,nt,-3%[10 µM],nt
C(=N\N(Cc1ccccc1)c1ccccc1)/c1ccco1,10%,14µM*,nt,nt,-30%,11%
COCCn1c(-c2ccc(-c3ccc([N+](=O)[O-])cc3Br)o2)nc2c1c(=O)[nH]c(=O)n2CC(C)C,13%,16µM*,nt,nt,8%[10 µM],6%
CCCN(CCC)C(=O)COc1cc(=O)n(CC)c2ccccc12,3%,-7%,25µM*,-19,-22%,0%
O=C(Nc1ccccc1)N(O)c1ccc(Cl)cc1,-12%,1µM*,-28%,14,1%[10 µM],4%
O=C(NCCC1=CCCCC1)NC12CC3CC(CC(C3)C1)C2,2%,?,-6%,17,-11%[10 µM],22µM*
C[C@H]1[C@@H](OC(=O)CCC(=O)O)OC2OC3(C)CC[C@H]4[C@H](C)CC[C@@H]1[C@@]24OO3 (stereo partly drawn),nt,nt,nt,nt,-97%,3.2µM*
COC(CNC(=O)c1cc(C(=O)c2c(-c3c(Cl)cccc3Cl)noc2C)c[nH]1)OC,36%,10µM*,-22%,-3,6%,4%
O=C1c2ccccc2C(=O)c2c1ccc(O)c2O,-5%,?,28µM*,nt,6%[1.9 µM],-16%
CN(C)c1ccc(/C=C/c2ccc3ccccc3n2)cc1,27%,nt,nt,nt,-88%[10 µM],-5%[9.22 µM]
CCOC(=O)c1ccccc1Nc1cc(C)nc2nc(C)nn12,7%,5%,2.2µM*,-9,-10%[10 µM],-5%
CCCCOc1ccc(S(=O)(=O)Nc2cccnc2)cc1,-4%,7%,-12%,-6,-19%,11µM*
Cc1cc(Cl)cc(Cl)c1CNc1c([N+](=O)[O-])c(=O)oc2ccccc12,6%,10µM*,?,-21,6%[10 µM],-7%
Cc1ccc(NC(=S)NNC(=S)NCc2ccccc2)cc1,7%,0.63µM*,-27%,-17,4%,-16%
O=C(O)c1cc(NN=Nc2cccc([N+](=O)[O-])c2)cc([N+](=O)[O-])c1,5%,20µM*,nt,nt,-3%[10 µM],-4%[9.22 µM]
CN1/C(=C\C(=O)COC(=O)c2ccc(O)c(O)c2)C(C)(C)c2ccccc21,164%,?,nt,nt,-52%,?
CCN1C(=O)N/C(=C/c2ccc(C)o2)C1=O,-12%,15µM*,-23%,13,-23%[10 µM],?
Cc1nn(CC(O)c2ccccc2)c(C)c1Br (stereo not drawn),9%,18µM*,-3%,31,-4%,-16%[9.22 µM]
O=C(Cc1cccs1)NC1CCCC1,7%,12%,nt,nt,16%[10 µM],11%[9.22 µM]
COCCNC(=O)c1ccc(-n2c(=O)c(=O)[nH]c3ccccc32)cc1,nt,-1%,-21%,nt,nt,nt
SMILES,GoLoco inh red,ALDH1A1 block,HPGD block,PNC inhibitor,HTT cytoprotect,HttQ103 aggreg
COCCCNc1ncnc2c1cnn2-c1ccc(C)cc1C,-9%,-6%,7.9µM*,?,-22%[0.074 µM],-18%
CC(=O)Nc1ccc(N(C(=O)CNC(=O)c2ccco2)C(C(=O)NCc2ccco2)c2ccccc2F)cc1 (stereo not drawn),10%,7.9µM*,nt,nt,33%[10 µM],16%[9.22 µM]
COc1cc(/C=C2\C(=O)N(CCC#N)N=C2C)c(Br)cc1OC(C)C,1%,-8%,8.9µM*,0,-18%[10 µM],-32%
Cc1cc(C)nc(SCc2cc(=O)c(OC(=O)c3cccc([N+](=O)[O-])c3)co2)n1,2%,0.056µM*,-4%,-5,3%[10 µM],-6%
COC(=O)NC(=S)Nc1ccc(Oc2ccc(Cl)cc2Cl)c(Cl)c1,16%,?,-30%,77,1%[10 µM],-10%
COc1cccc2c3c(c(C)nc12)CC(CO)O3 (stereo not drawn),8%,?,?,nt,-22%,nt
C=C(CO)C1Cc2c(ccc3c(=O)c4c(oc23)COc2cc(OC)c(OC)cc2-4)O1 (stereo not drawn),3%,-11%,-4%,nt,-21%[1.9 µM],nt
C[C@@H]1C[C@](C)(C(=O)c2ccc3c(c2)OCO3)C=C1c1ccc2c(c1)OCO2,1%,-10%,3%,nt,-11%,nt
CCCc1c(C(=O)NNc2ccc(C)cc2)cnn1-c1ccccc1,0%,14µM*,nt,nt,3%[10 µM],16%[9.22 µM]
CCCCNC(=O)Nc1ccccc1C(=O)NCCC,-8%,12%,-23%,-100*,18%[10 µM],-10%
COc1ccc(-n2c(Cc3cccn3C)nnc2SCC(=O)Nc2cccc(F)c2)cc1,4%,13µM*,-16%,?,14%[10 µM],1%
Cc1cc2cc(CNC(=O)CC(C)C)ccc2n1C,-1%,1%,2.2µM*,35,-7%,-12%
COC(=O)NNC(=O)CCCOc1ccc(Cl)cc1Cl,4%,2%,-18%,-29,7%[10 µM],-6%
Cc1noc(NS(=O)(=O)c2ccc(NC(=O)CSc3ncccn3)cc2)c1C,0%,20µM*,-6%,?,12%[10 µM],0%
CO[C@H]1COC(=O)C/C=C\[C@@H](C)COC(=O)[C@H]2CCCN2C(=O)C/C=C\[C@H]1C,nt,8%[13.5 µM],nt,nt,1%[10 µM],nt
O=C(Cc1ccc(Cl)cc1)Nc1ccccc1Sc1ccccc1,10%,-12%,-15%,55,-10%[10 µM],-3%
CO[C@@H]1COC(=O)C/C=C\[C@@H](C)COC(=O)[C@H](COCc2ccccc2)NC(=O)C/C=C\[C@H]1C,nt,-10%[13.5 µM],nt,nt,?,nt
COc1cc(/C=C2\SC(c3ccc(C)cc3)=NC2=O)cc(OC)c1O,115%,?,22µM*,?,9%[10 µM],21%
c1csc(C2Nc3cccc4cccc(c34)N2)c1,-6%,?,?,48,4%,4%
C/C(=N/NC(=O)C(C)n1nc(C)c([N+](=O)[O-])c1C)c1ccc(OCC(N)=O)cc1 (stereo not drawn),5%,nt,nt,nt,21%[10 µM],9%[9.22 µM]
COc1ccc2nc(-c3cccc(N)c3)[nH]c2c1,44%,-7%,?,-19,13%[1.9 µM],?
CCOC(=O)C1=C(Nc2ccc(OC)cc2)OCC1=O,4%,-17%,nt,nt,-5%[10 µM],-8%[9.22 µM]
CCCCCCCCCCCC(CC1OC(=O)C1CCCCCC)OC(=O)C(CC(C)C)NC=O (stereo not drawn),2%,-2%,-12%,nt,-34%,-6%
Cc1ccc(NC(=O)CSc2nc(C)c(Cc3ccccc3)c(=O)[nH]2)cc1,2%,?,nt,nt,-89%,?
CN(C)CCN(C(=O)c1ccc(Br)s1)c1nc2cc3c(cc2s1)OCCO3,-14%,7%,nt,nt,-39%,6%
CCC(=O)OC1C(N(C)C)CC(C)O[C@H]1O[C@H]1[C@H](C)[C@@H](O[C@H]2CC(OC)[C@@H](O)C(C)O2)[C@H](C)C(=O)O[C@@H](CC)[C@](C)(O)[C@@H](O)[C@H](C)C(=O)[C@@H](C)C[C@]1(C)O (stereo partly drawn),nt,nt,nt,nt,0%,5%
CC(=O)N(C)C1=C(O)c2ccccc2C(=O)C1=O,-1%,?,-16%,60,?,-15%
COc1ccc([N+](=O)[O-])cc1NC(=S)Nc1ccccc1,-2%,?,-28%,-5,7%[10 µM],24%

# Source: PubChem
